Bioassay records from PubChem BioAssay.
Pf growth 48h – P. falciparum growth inhibition at 48 hours (one generation). P. falciparum luciferase growth in erythrocytes, 48 h. Potency, µM (highest dose often 28.7 µM), without a hit: at the top dose activity change, negative = inhibition, usual class: inhibitors. actives 5.9% (n = 310,000). AID 504832; also: potency is read from the fitted curve at half-maximal effect; % is scaled to controls: 0 for no effect and ±100 for the full control effect
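Luciferase-expressing parasites in RBCs, 2% Hct / 0.1% parasitemia final; RPMI 1640 + 0.5% Albumax; 37 C, 5% CO2, one generation; luminescence read-out, lower signal = inhibition.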
Shiga toxin inh – blocks Shiga toxin action in Vero cells. Vero cells, Shiga toxin protein synthesis inhibition reporter. inhibition, % at 38.7 µM. actives 9.2% (n = 290,000). AID 2315; in the data active = inhibition mostly above about 28%, no sharp cut-off; inactive = mostly below about 43%; also: 0% is about no effect
Cycloheximide cs – affects cycloheximide protein synthesis inhibition readout, counter-screen. cell reporter, cycloheximide protein synthesis inhibition counterscreen. AID 2314. actives 12% (n = 300,000). max response, %; in the data active = max response mostly above about 13%, no sharp cut-off; inactive = mostly below about 14%; also: read at 38.3 µM for the half of the compounds with a filed dose; 0% is about no effect
Pf growth 96h – P. falciparum growth inhibition at 96 hours; P. falciparum luciferase reporter growth, 96 h; Potency, µM (top dose mostly 28.7 µM), for the others: at the top dose activity change, negative = inhibition, actives largely listed as inhibitors; actives 6.9% (n = 320,000); also: potency is read from the fitted curve at half-maximal effect; % is scaled to controls: 0 for no effect and ±100 for the full control effect
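Infected RBCs, 2% Hct / 0.05% parasitemia final; luciferase-reporter P. falciparum; cpd 96 h, 37 C, 5% CO2; luciferase detection reagent; luminescence.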
FBPA Giardia inh – blocks Giardia fructose-bisphosphate aldolase activity; purified Giardia FBPA; actives 0.71% (n = 290,000); Potency, µM (top dose mostly 59.6 µM), inactives show top-dose activity, negative = inhibition, most hits filed as inhibitors; AID 2451; A8B2U2; also: potency is read from the fitted curve at half-maximal effect; % is scaled to controls: 0 for no effect and ±100 for the full control effect; nearly all actives have a fitted effect of over 55% in size
Target sequence (A8B2U2 whole entry, looked up): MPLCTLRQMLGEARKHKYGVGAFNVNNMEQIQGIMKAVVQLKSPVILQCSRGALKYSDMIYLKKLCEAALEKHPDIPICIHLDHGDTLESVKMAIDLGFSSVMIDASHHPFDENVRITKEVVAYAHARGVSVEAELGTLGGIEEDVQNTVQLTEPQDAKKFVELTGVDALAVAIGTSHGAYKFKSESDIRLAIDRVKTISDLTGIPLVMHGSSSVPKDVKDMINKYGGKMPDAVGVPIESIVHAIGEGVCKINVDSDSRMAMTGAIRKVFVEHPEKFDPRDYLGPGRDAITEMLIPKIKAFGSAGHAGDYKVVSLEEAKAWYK
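40 nM FBPA preincubated 10 min at RT with compound (up to 57.5 uM final), then substrate plus GAPDH/TPI/NAD/arsenate coupling and diaphorase/resazurin added. Fluorescence read after 20 min at RT, 525/598 nm.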
NS1 function inh – inhibitors of influenza NS1 protein function. actives 0.4% (n = 270,000). Potency, µM (titrated, usually from 46.1 µM), for the others: top-dose activity, positive = more growth; calls by dose curve; also: potency is read from the fitted curve at half-maximal effect; actives are rising curves; nearly all actives have a fitted effect of over 50% in size
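S. cerevisiae expressing influenza A NS1, grown in glucose, washed, then diluted 1:100 into pH 6.0 -URA galactose medium with 23 nl compound. Growth recovery read as OD600; NS1-free strain serves as control.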
The depositor's hits bear a star; i = inactive; ? = inconclusive; . = not tested or not shown; [ ] = remark or other dose. Shown are actives, neighbours in structure and some others; about 21% of the full set was active somewhere. Unless noted, calls follow the shape of the dose curve; as a rule, active = well fitted curve in the direction sought with a large enough effect; inconclusive = small, poorly fitted or top-dose-only effect, or another doubt; inactive = no such curve, though single readings can be large; an effect the other way counts as inactive or inconclusive.

SMILES	Pf growth 48h	Shiga toxin inh	Cycloheximide cs	Pf growth 96h	FBPA Giardia inh	NS1 function inh
COc1ccc2nc(-c3ccccc3)cc(C(=O)OCC(=O)N3CCCCC3)c2c1	12µM*	.	.	?	.	.
C=CC1CN2CCC1CC2C(O)c1ccnc2ccccc12 (centres undefined)	.	.	.	.	1%	.
COc1cc(CN2CCC(n3nccc3NC(=O)c3ccccc3OC)CC2)ccc1F	?	36	22	0%	6%	3%
COc1ccc(NS(=O)(=O)c2cc(NC(=O)c3ccc(=O)[nH]c3)ccc2N2CCCC2)cc1	?	21	-1	?	.	3%
COC(=O)c1ccccc1NC(=S)NC(=O)c1ccccc1C	24%	-13	-1	0%	-10%	-10%
Cc1ccc(NC(=O)CCNS(=O)(=O)c2ccc3c(c2)CCC(=O)N3)cc1	-7%	-7	-5	?	3%	-3%
Cc1cc(C)n2nc(CCc3ccccc3)nc2n1	.	-2	10	0%	1%	-11%
Cc1cccc(-n2ncc3c(NCc4ccc5c(c4)OCO5)ncnc32)c1	0%	97*	18*	-1%	-16%	-13%
Cc1nn(-c2ccccc2)c(C)c1CCC(=O)O	2%	90*	42*	0%	-1%	2%
C=CCn1c(N)c(C(=O)OCCC)c2nc3ccccc3nc21	0%	-26	-7	?	-21%	-13%
COc1ccc(/C(N)=N/OC(=O)c2cccs2)cc1	8%	57*	41*	27%	0%	-63%
COc1cccc(C(=O)Nc2nnc(C(C)C)s2)c1	456%	47*	27*	-12%	?	-2%
CCOC(=O)Cn1c(=O)cc(C)c2ccccc21	0%	20	0	27%	0%	5%
COc1ccccc1OCC(=O)Nc1ccc(Cl)cc1	36%	51*	24*	34%	-7%	-15%
Clc1ccccc1-c1nc(NCc2cccnc2)c2ccccc2n1	.	.	.	.	10%	.
COC(=O)CCCC(=O)N1CCCC(C(=O)c2ccc(-c3ccccc3)cc2)C1 (centres undefined)	-18%	3	1	-10%	4%	-30%
Cn1c(-c2cc(Cl)ccc2O)nc2c1c(=O)[nH]c(=O)n2Cc1ccccc1	?	2	9	10µM*	1%	.
O=C(NCC(=O)N1CCCC1)c1ccc(Br)o1	37%	13	6	-5%	7%	-6%
COc1ccc(C(c2nnnn2C2CCCC2)N2CCN(c3ccccc3)CC2)cc1 (centres undefined)	9.3µM*	4	3	?	0%	-3%
Cn1c(=O)[nH]c(=O)c2c1nc(N1CCCC1)n2CC(O)COc1ccccc1 (centres undefined)	.	1	-1	?	0%	?
O=C(O)c1cccc([N+](=O)[O-])c1C(=O)Nc1ccc2ccccc2c1	30%	22	20*	8%	-3%	7%
CN(c1cccc(Cl)c1)S(=O)(=O)c1cccc(C(=O)Nc2ccc3c(c2)CCC3)c1	?	47*	30*	?	5%	?
CCOC(=O)c1sc2c(c1C)c(=O)c(C(=O)OCC)cn2CC	2.3µM*	15	-2	8%	1%	0%
CC(=O)Nc1ccc(OCC(O)CN2CCN(c3cccc(Cl)c3)CC2)cc1 (centres undefined)	?	-5	9	10µM*	3%	-13%
CCOC(=O)Cc1csc(NC(=O)c2ccc(Br)s2)n1	36%	62*	32*	.	5%	-74%
SMILES	Pf growth 48h	Shiga toxin inh	Cycloheximide cs	Pf growth 96h	FBPA Giardia inh	NS1 function inh
CCOc1ccc(-c2nc(CS(=O)(=O)CC(=O)NCc3ccc(F)cc3)c(C)o2)cc1	-5%	20*	12*	-21%	4%	26%
CC(=O)Nc1ccc(NC(=O)CN(c2cc(Cl)ccc2Cl)S(C)(=O)=O)cc1	6%	-11	-2	?	4%	4%
CN(Cc1ccccc1O)CC1CCCN(CCc2ccc(Cl)cc2)C1 (centres undefined)	10µM*	-3	-3	-14%	11%	-25%
Nc1nnc(N2CCCCC2)s1	?	10	-4	-13%	-6%	-5%
COc1ccc(CCC(=O)NC2CCCc3ccccc32)cc1OC (centres undefined)	9%	-3	3	0%	0%	0%
Cc1cc(NC(=O)c2ccccc2)n(-c2ccccc2)n1	-6%	-2	1	1.9µM*	3%	2%
COc1ccc(C(=O)NNS(=O)(=O)c2ccc(OC)cc2)cc1	26%	-16	8	?	2%	9%
O=C(NC1CCC(NC(=O)C(F)(F)C(F)F)CC1)C(F)(F)C(F)F (centres undefined)	.	53	7	13µM*	1%	5%
CCCCC(=O)N(c1ccc(C(=O)O)cc1)c1nc(-c2ccc(Cl)cc2)c(CC)s1	2.3µM*	9	-5	?	4%	0%
CCOC(=O)c1c(N)sc(C(=O)Nc2ccccc2F)c1C	95%	37	37*	-26%	-6%	-4%
CCCn1c(=N)c(C(=O)NC2CCCC2)cc2c(=O)n3cccc(C)c3nc21	1.9µM*	-7	-2	?	7%	-7%
CC(/C=N/NC(=O)c1ccc2nc(C)[nH]c2c1)=C\c1ccccc1	33%	16	14	?	-3%	-4%
O=C(Cc1coc2ccc3ccccc3c12)N1CCc2ccccc21	-13%	-9	-4	8.3µM*	6%	12%
CC(C)c1ccc2c(c1)C(c1ccc(N3CCOCC3)cc1)=NNC(c1cccs1)=N2	?	54	45*	?	-1%	26%
Oc1ccccc1C(Nc1nccs1)c1ccc2cccnc2c1O (centres undefined)	1.9µM*	5	0	2.6µM*	?	4%
CC(C)=CC(=O)N1CCCC(N2CCN(c3ccccc3C)CC2)C1 (centres undefined)	?	-13	-4	?	9%	6%
Cc1ccnc(NC(=O)CN2C(=O)NC(C)(c3ccc4ccccc4c3)C2=O)c1 (centres undefined)	?	.	.	-3%	.	.
COc1ccc(C(=O)Nc2nnc(Cc3ccc(OC)c(OC)c3)s2)c(OC)c1	2.3µM*	57	13*	151%	-9%	-8%
Cn1c(Cc2ccccc2)[n+](C)c2ccccc21	?	-15	-3	?	2%	.
COC(=O)CC1C(=O)NCCN1C(=S)NC(=O)C(c1ccccc1)c1ccccc1 (centres undefined)	?	-12	-4	?	-27%	4%
Cc1ccc(-n2c(/C=C/c3ccc4c(c3)OCO4)nc3ccccc3c2=O)cc1	?	-1	-6	?	-2%	4%
Cc1cc(C)cc(OCC(=O)Nc2cccc(-c3nnc(-c4ccco4)o3)c2)c1	?	8	7	.	6%	-77%
Cc1cc(C)n(-c2ncnc3ccccc23)n1	-4%	-11	2	36%	2%	.
CC(=O)Nc1ccc(C(=O)CSc2nnnn2C)cc1	-7%	-3	-1	0%	1%	-6%
